# Measured values as given in PubChem BioAssay AID504546 (Broad Institute, 2011).
# Records with an inconclusive call do not appear. Activity calls are given as the source filed them.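 How the source made its calls: active means every repeat run fits a falling-signal curve with half-maximal potency within ten times top tested dose; inconclusive means runs disagree, or flat moderate drop, or poor fit; inactive means every run inactive, including signal moving upward.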
# Assay: inhibition of ADP-Glo detection reagents, dose response, artefact control for CDK5 inhibitor project, biochemical, luminescence, cherry-picked samples, set 2 (AID 504546)
# Details: ADP-Glo detection reagent counter screen, 5 uM ADP; series mostly up to 30 µM
row,Structure (SMILES),outcome
1,Cc1ccc2[nH]c(C(F)(F)F)cc(=O)c2c1,inactive
2,O=C(c1ccc2c(c1)OCCO2)N1CCN(c2ccccn2)CC1,inactive
3,CC(C)[C@H](CO)Nc1nc(Nc2ccc(Cl)c(C(=O)O)c2)c2ncn(C(C)C)c2n1,inactive
4,O=C(NNC(=O)c1ccco1)c1ccccc1,inactive
5,COc1cc(OC)c(C(=O)N2CCN(c3ccccn3)CC2)cc1OC,inactive
6,C=CCNC(=O)c1n[nH]c2c1CC(C(C)(C)CC)CC2 (stereo unspecified),inactive
7,Nc1nc(Nc2ccccc2)sc1C(=O)c1ccccc1,inactive
8,O=C(O)c1ccc(N/N=C/c2ccc(C(F)(F)F)cc2)cc1,inactive
9,O=C(Cc1ccc(O)cc1)NCCNC(=S)NCc1ccccc1,inactive
10,COc1ccccc1C(=O)N1CCN(c2ccccn2)CC1,inactive
11,O=C1NC(=O)C(c2ccccc2[N+](=O)[O-])=C1Nc1ccc(O)c(Cl)c1,inactive
12,CCNc1nc(N)nc(-c2cc(Cl)ccc2O)n1,inactive
13,Oc1ccc(/C=N/Nc2ccc(C(F)(F)F)cn2)c(O)c1,inactive
14,CCc1c(Nc2ccccc2Cl)nc(N)[nH]c1=O,inactive
15,COc1cc2ccccc2ccc1=NO,inactive
16,CCCn1c(NC(=O)c2cccc(S(=O)(=O)N3CCCC3)c2)nc2ccccc21,inactive
17,Nc1ccc2c(c1)C(=NO)c1ccccc1-2,inactive
18,Nc1nc(Nc2cccc(Cl)c2)nc(NCCO)c1[N+](=O)[O-],inactive

row,Structure (SMILES),outcome
1,OCCCNc1cc(-c2ccnc(Nc3cccc(Cl)c3)n2)ccn1,inactive
2,COc1ccc(Nc2nc(N)c(C(=O)c3ccc(OC)cc3)s2)cc1,inactive
3,O=[N+]([O-])c1ccc2c(c1)/C(=N\O)c1ccccc1-2,inactive
4,O=C(NNC(=O)c1ccccn1)c1ccc(OC(F)F)cc1,inactive
5,C=CC(=O)Nc1ccc(Nc2ccnc(Nc3ccc(N4CCN(C)CC4)cc3)n2)cc1,inactive
6,Oc1ccc(C=NNc2ccccn2)c(O)c1,inactive
7,Cc1ncc(CO)c(/C=N/Nc2ccc(C(F)(F)F)cn2)c1O,inactive
8,O=C(c1ccc2c(c1)OCO2)N1CCN(c2ccccn2)CC1,inactive
9,CC(C)(C)C(=O)c1sc(Nc2ccccc2)nc1N,inactive
10,COc1cc(/C=N/Nc2ccc(C(F)(F)F)cn2)ccc1O,inactive
11,COc1ccc(C(=O)c2sc(Nc3ccccc3)nc2N)cc1,inactive
12,Cc1nn(-c2nccs2)c2c1C(=O)CC(C)(C)C2Br (stereo unspecified),inactive
13,Cc1nc(Nc2ccccc2)sc1C(=O)c1ccc(F)cc1,inactive
14,S=C(c1ccc(OCc2ccccc2)cc1)N1CCCC1,inactive
15,COc1ccc2ccc3ccc(OC)c(OC(C)=O)c3c2c1,inactive
16,COc1cc(C(=O)N2CCN(c3ccccn3)CC2)cc(OC)c1OC,inactive
17,Cc1nn(-c2ncccn2)c2c1C(=O)CC(C)(C)C2Br (stereo unspecified),inactive
18,O=C(O)c1ccc(/C=N/Nc2ccc(C(F)(F)F)cn2)cc1,inactive
